In PubChem BioAssay (NCI):
Compounds without any hit were thinned out: in the full panel of roughly 79,000, 15% have a hit. Active and inactive are the calls of the source. Rule as the data show it: active = growth inhibition above about 70%; inactive = the rest.

Experiments:
[1] = NCI Yeast Anticancer Drug Screen. Data for the sgs1 mgt1 strain (AID 161);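 also: 0% = growth of cultures given vehicle only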; settings: S. cerevisiae sgs1 mgt1 strain, hits give high values
In short: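 Growth of a repair-deficient yeast mutant was monitored after compound treatment and expressed as inhibition relative to vehicle-treated cultures.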

[2] = NCI Yeast Anticancer Drug Screen. Data for the cln2 rad14 strain (AID 165);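 also: 0% = growth equal to vehicle treated cultures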; settings: S. cerevisiae cln2 rad14 strain, hits give high values
In short: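 Relative to vehicle controls, growth inhibition of compound-treated cln2 rad14 yeast was recorded.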

[3] = NCI Yeast Anticancer Drug Screen. Data for the bub3 strain (AID 167); settings: S. cerevisiae bub3 mutant strain, hits give high values
In short: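 Part of a panel of yeast mutants defective in DNA damage repair or cell cycle regulation. Each strain is grown with compound, and inhibition is calculated relative to solvent-treated cultures.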

[4] = NCI Yeast Anticancer Drug Screen. Data for the wt2 strain (AID 169);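 also: 0% = growth of vehicle-treated yeast cultures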; settings: S. cerevisiae wt2 strain growth inhibition, hits give high values
In short: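 Values express reduction in yeast growth under compound treatment, referenced to vehicle-treated cells.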

[5] = NCI Yeast Anticancer Drug Screen. Data for the mlh1 strain (AID 171);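 also: 0% = growth of vehicle-treated control cultures of the same strain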; settings: S. cerevisiae mlh1 strain growth inhibition, hits give high values
In short: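 Steps: expose the defined-mutant yeast strain to compound; expose a parallel culture to vehicle; measure growth; express compound effect as inhibition relative to the vehicle culture.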

[6] = NCI Yeast Anticancer Drug Screen. Data for the sgs1 strain (AID 173);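 also: 0% = growth of vehicle-only control cultures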; settings: S. cerevisiae sgs1 mutant, hits give high values
In short: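 Treat defined-mutant yeast with compound; measure growth; calculate inhibition relative to vehicle-treated cells.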

[7] = NCI Yeast Anticancer Drug Screen. Data for the mlh1 rad18 strain (AID 175); settings: S. cerevisiae mlh1 rad18 strain growth inhibition, hits give high values
In short: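 Test agents were incubated with a yeast strain of defined genotype (DNA damage repair defect). Inhibition of growth was derived by comparison with vehicle-exposed cultures.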

[8] = NCI Yeast Anticancer Drug Screen. Data for the rad18 strain (AID 177); settings: S. cerevisiae rad18 mutant growth inhibition, hits give high values
In short: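 A genetically defined yeast mutant impaired in DNA damage repair was treated with test compounds, then its growth was measured against cultures receiving vehicle alone.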

[9] = NCI Yeast Anticancer Drug Screen. Data for the rad52 strain (AID 147);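 also: 0% = growth of vehicle-treated control cultures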; settings: S. cerevisiae rad52 mutant growth inhibition, hits give high values
In short: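 Screen used a yeast mutant impaired in DNA repair. After compound exposure, growth was measured. Values reflect inhibition compared with vehicle-treated cells.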

[10] = NCI Yeast Anticancer Drug Screen. Data for the wt1 strain (AID 149);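 also: 0% = growth of vehicle-treated wt1 cultures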; settings: S. cerevisiae wt1 strain (SPY 50644) growth inhibition, hits give high values
In short: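 The wt1 strain was treated with compounds, and growth was compared with vehicle-treated cultures to give inhibition.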

[11] = NCI Yeast Anticancer Drug Screen. Data for the rad50 strain (AID 155);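 also: 0% = growth of vehicle-only cultures of the same strain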; settings: S. cerevisiae rad50 strain growth inhibition, hits give high values
In short: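 Cells are treated with compound, grown, and their growth is then scored against vehicle-only cultures of the same repair-deficient yeast strain.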

[12] = NCI Yeast Anticancer Drug Screen. Data for the mec2-1 strain (AID 157); settings: S. cerevisiae mec2-1 strain, hits give high values
In short: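 Readout is yeast growth inhibition, normalised to vehicle-treated controls, in the mec2-1 strain exposed to compound.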

[13] = NCI Yeast Anticancer Drug Screen. Data for the rad14 strain (AID 159);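 also: 0% = growth of vehicle-treated control cultures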; settings: S. cerevisiae rad14 strain growth inhibition, hits give high values
In short: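 Readout: yeast growth inhibition, referenced to vehicle-only cultures. Strain bears a defined alteration in DNA damage repair.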

[14] = NCI Yeast Anticancer Drug Screen. Data for the CLN2oe strain (AID 163);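 also: 0% = growth of vehicle-only control cultures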; settings: S. cerevisiae CLN2oe strain, hits give high values
In short: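 Values reflect how much compound exposure reduced yeast growth, referenced to vehicle-exposed cells. Assay organism is a strain with a defined genetic change affecting cell-cycle control.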

[15] = at 5.0 µM (retest, dose inferred, filed as 0.5)
[16] = at 50.0 µM (retest, dose inferred, filed as 5.0)

Measured: growth inhibition

CN(C)[C@@H]1C(=O)C(C(N)=O)=C(O)[C@@]2(O)C(=O)C3=C(O)c4c(O)cccc4C[C@H]3C[C@@H]12
active: [1]; at 50.0 µM 91% | [2]; [16] 99% | [2]; at 50.0 µM 84.7% | [3]; [15] 97% | [3]; at 33.0 µM 97% | [3]; [16] 99% | [3]; at 50.0 µM 89% | [3]; at 100.0 µM 99% | [4]; at 33.0 µM 99% | [4]; at 100.0 µM 99% | [5]; at 33.0 µM 97% | [5]; at 100.0 µM 99% | [6]; at 33.0 µM 98% | [6]; at 100.0 µM 99% | [7]; [16] 99% | [7]; at 50.0 µM 89.8% | [8]; at 33.0 µM 95% | [8]; at 100.0 µM 99%
inactive: [2]; [15] 61% | [3]; at 1.2 µM -8% | [3]; at 3.7 µM -7% | [3]; at 11.0 µM 5% | [4]; at 1.2 µM 9% | [4]; at 3.7 µM 14% | [4]; at 11.0 µM 52% | [5]; at 1.2 µM -13% | [5]; at 3.7 µM -11% | [5]; at 11.0 µM 36% | [6]; at 1.2 µM -7% | [6]; at 3.7 µM -9% | [6]; at 11.0 µM 26% | [7]; [15] 38% | [8]; at 1.2 µM -7% | [8]; at 3.7 µM -8% | [8]; at 11.0 µM -2%

CN(C)CCNC(=O)c1cccc2c1Oc1c(cccc1[N+](=O)[O-])O2
active: [9]; at 100.0 µM 93% | [11]; at 33.0 µM 76% | [11]; [16] 72% | [11]; at 100.0 µM 95% | [3]; at 100.0 µM 74% | [5]; at 100.0 µM 75%
inactive: [9]; at 1.2 µM -20% | [9]; at 3.7 µM -21% | [9]; at 11.0 µM -12% | [9]; at 33.0 µM 59% | [10]; at 1.2 µM -13% | [10]; at 3.7 µM -20% | [10]; at 11.0 µM -14% | [10]; at 33.0 µM -12% | [10]; at 100.0 µM 29% | [11]; at 1.2 µM 6% | [11]; at 3.7 µM 10% | [11]; [15] 29% | [11]; at 11.0 µM 24% | [11]; at 50.0 µM 32.6% | [12]; at 1.2 µM -12% | [12]; at 3.7 µM -23% | [12]; [15] -7% | [12]; at 11.0 µM -20% | [12]; at 33.0 µM -9% | [12]; [16] 16% | [12]; at 50.0 µM 7.85% | [12]; at 100.0 µM 56% | [13]; at 1.2 µM -12% | [13]; at 3.7 µM -12% | [13]; at 11.0 µM -10% | [13]; at 33.0 µM -8% | [13]; at 100.0 µM 40% | [1]; [15] 11% | [1]; [16] 16% | [1]; at 50.0 µM 11.5% | [14]; at 1.2 µM 24% | [14]; at 3.7 µM 12% | [14]; at 11.0 µM 20% | [14]; at 33.0 µM 6% | [14]; at 100.0 µM 58% | [2]; [15] 47% | [2]; [16] 38% | [2]; at 50.0 µM 14.4% | [3]; at 1.2 µM 25% | [3]; at 3.7 µM 31% | [3]; [15] 20% | [3]; at 11.0 µM 13% | [3]; at 33.0 µM 26% | [3]; [16] 29% | [3]; at 50.0 µM 0.95% | [4]; at 1.2 µM -37% | [4]; at 3.7 µM -27% | [4]; at 11.0 µM -40% | [4]; at 33.0 µM -37% | [4]; at 100.0 µM 26% | [5]; at 1.2 µM 15% | [5]; at 3.7 µM 13% | [5]; at 11.0 µM 18% | [5]; at 33.0 µM 38% | [6]; at 1.2 µM -10% | [6]; at 3.7 µM 2% | [6]; at 11.0 µM -1% | [6]; at 33.0 µM 2% | [6]; at 100.0 µM 48% | [7]; [15] 15% | [7]; [16] 29% | [7]; at 50.0 µM 18.4% | [8]; at 1.2 µM -3% | [8]; at 3.7 µM 0% | [8]; at 11.0 µM -5% | [8]; at 33.0 µM 13% | [8]; at 100.0 µM 69%
